Holding throughout (settings): mRNA level, 48 h; actives raise or lower the signal
Read-out in test [1]: Cyclin D1 (CCND1), CCND1 (gene 595)
Kind of test: LTEA_HepaRG_CCND1: Life Technologies and Expression Analysis (LTEA) Assay for Cyclin D1 (CCND1) using HepaRG (AID 2283451).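 For AC50: TaqMan qRT-PCR transcript level normalised to ACTB GAPDH and POLR2A housekeeping genes.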 The procedure, abridged:
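Differentiated HepaRG cells exposed 48 h in serum-free induction medium to eight half-log concentrations from 100 uM top, 0.5% DMSO, duplicates. CCND1 mRNA measured by Fluidigm TaqMan qRT-PCR, normalised to ACTB, GAPDH, POLR2A; bidirectional fit.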

Read-out in test [2]: catalase (CAT), CAT (gene 847)
Kind of test: LTEA_HepaRG_CAT: Life Technologies and Expression Analysis (LTEA) Assay for catalase (CAT) using HepaRG (AID 2283452).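 Note: TaqMan qRT-PCR signal normalized to ACTB GAPDH and POLR2A housekeeping genes.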 In a few lines: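 Differentiated HepaRG cells in serum-free induction medium were dosed 48 h in duplicate, eight half-log concentrations from 100 uM in 0.5% DMSO. Transcript measured by TaqMan qRT-PCR, normalised to ACTB/GAPDH/POLR2A, fitted bidirectionally against DMSO.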

Read-out in test [3]: flavin-containing dimethylaniline monooxygenases 3 (FMO3), FMO3 (gene 2328)
Put plainly: LTEA_HepaRG_FMO3: Life Technologies and Expression Analysis (LTEA) Assay for flavin-containing dimethylaniline monooxygenases 3 (FMO3) using HepaRG (AID 2283453).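 Note: FMO3 transcript by TaqMan qRT-PCR normalized to ACTB GAPDH and POLR2A.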 The procedure, abridged: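 HepaRG, 48 h exposure, 8-pt half-log series from 100 uM, 0.5% DMSO vehicle, duplicates; FMO3 transcript by Fluidigm TaqMan qRT-PCR, housekeeping-normalized; gain/loss fit vs DMSO.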

Read-out in test [4]: Cytochrome P450 (CYP1A1), CYP1A1 (gene 1543)
Put plainly: LTEA_HepaRG_CYP1A1: Life Technologies and Expression Analysis (LTEA) Assay for Cytochrome P450 (CYP1A1) using HepaRG (AID 2283454). The procedure, abridged: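 Differentiated human HepaRG cells, after 48 h plating, exposed in duplicate for 48 h in serum-free induction medium to 8 half-log concentrations up to 100 uM in 0.5% DMSO. CYP1A1 mRNA by qRT-PCR, normalized to ACTB/GAPDH/POLR2A; bidirectional fit versus DMSO.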

Read-out in test [5]: CFLAR gene, CFLAR (gene 8837)
Kind of test: LTEA_HepaRG_CFLAR: Life Technologies and Expression Analysis (LTEA) Assay for CFLAR gene using HepaRG (AID 2283455). In a few lines: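 HepaRG cells were plated for 48 h, switched to serum-free induction medium, then exposed in duplicate for 48 h to 8 concentrations (top 100 uM, half-log steps, 0.5% DMSO). CFLAR mRNA was measured by qRT-PCR, normalized to ACTB, GAPDH and POLR2A.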

Read-out in test [6]: Forkhead box O1 (FOXO1), FOXO1 (gene 2308)
Put plainly: LTEA_HepaRG_FOXO1: Life Technologies and Expression Analysis (LTEA) Assay for Forkhead box O1 (FOXO1) using HepaRG (AID 2283456). The procedure, abridged:
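Differentiated human HepaRG cells in serum-free induction medium were exposed in duplicate for 48 h to eight half-log concentrations (top 100 uM, 0.5% DMSO). FOXO1 mRNA was measured by TaqMan qRT-PCR, normalised to ACTB, GAPDH and POLR2A, and fitted bidirectionally against DMSO.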

Read-out in test [7]: growth arrest and DNA damage 45 (GADD45A), GADD45A (gene 1647)
Put plainly: LTEA_HepaRG_GADD45A: Life Technologies and Expression Analysis (LTEA) Assay for growth arrest and DNA damage 45 (GADD45A) using HepaRG (AID 2283458). The procedure, abridged: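 Differentiated HepaRG cells were exposed in duplicate for 48 h in serum-free induction medium to 8-point half-log concentrations up to 100 uM in 0.5% DMSO. GADD45A mRNA was measured by TaqMan qRT-PCR, normalized to ACTB, GAPDH and POLR2A, with bidirectional fitting versus DMSO.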

Read-out in test [8]: Forkhead box O3 (FOXO3), FOXO3 (gene 2309)
Kind of test: LTEA_HepaRG_FOXO3: Life Technologies and Expression Analysis (LTEA) Assay for Forkhead box O3 (FOXO3) using HepaRG (AID 2283459). In a few lines:
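Differentiated human HepaRG cells in serum-free induction medium were exposed in duplicate for 48 h to eight half-log concentrations up to 100 uM in 0.5% DMSO. FOXO3 mRNA was quantified by qRT-PCR, normalized to ACTB, GAPDH and POLR2A, with bidirectional fitting versus DMSO.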

Read-out in test [9]: ABC Transporter (ABCB1), ABCB1 (gene 5243)
Put plainly: LTEA_HepaRG_ABCB1: Life Technologies and Expression Analysis (LTEA) Assay for ABC Transporter (ABCB1) using HepaRG (AID 2283460). The procedure, abridged: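 Differentiated human HepaRG cells, plated 48 h then switched to serum-free induction medium, were exposed in duplicate to eight half-log concentrations up to 100 uM in 0.5% DMSO for 48 h. ABCB1 mRNA was measured by TaqMan qRT-PCR, normalized to ACTB/GAPDH/POLR2A.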

Read-out in test [10]: growth arrest and DNA damage 45 (GADD45B), GADD45B (gene 4616)
Put plainly: LTEA_HepaRG_GADD45B: Life Technologies and Expression Analysis (LTEA) Assay for growth arrest and DNA damage 45 (GADD45B) using HepaRG (AID 2283461). The procedure, abridged:
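Differentiated human HepaRG cells in serum-free induction medium exposed 48 h in duplicate to eight concentrations, top 100 uM, half-log steps, 0.5% DMSO. GADD45B mRNA by TaqMan qRT-PCR, normalized to ACTB, GAPDH, POLR2A; bidirectional fit versus DMSO.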

Read-out in test [11]: ABC Transporter (ABCC3), ABCC3 (gene 8714)
Put plainly: LTEA_HepaRG_ABCC3: Life Technologies and Expression Analysis (LTEA) Assay for ABC Transporter (ABCC3) using HepaRG (AID 2283462). The procedure, abridged: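 Differentiated human HepaRG cells exposed 48 h in serum-free induction medium, 0.5% DMSO vehicle, 8-point half-log series to 100 uM in duplicate. ABCC3 mRNA by qRT-PCR, normalised to ACTB, GAPDH, POLR2A; bidirectional fit vs DMSO.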

Read-out in test [12]: ABC Transporter (ABCB11), ABCB11 (gene 8647)
Kind of test: LTEA_HepaRG_ABCB11: Life Technologies and Expression Analysis (LTEA) Assay for ABC Transporter (ABCB11) using HepaRG (AID 2283463). In a few lines: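 Differentiated human HepaRG cells were exposed for 48 h in serum-free induction medium to eight half-log concentrations up to 100 uM in 0.5% DMSO. ABCB11 mRNA was quantified by qRT-PCR, normalized to ACTB, GAPDH and POLR2A, and fitted bidirectionally versus DMSO.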

Read-out in test [13]: ABC Transporter (ABCC2), ABCC2 (gene 1244)
Put plainly: LTEA_HepaRG_ABCC2: Life Technologies and Expression Analysis (LTEA) Assay for ABC Transporter (ABCC2) using HepaRG (AID 2283464). The procedure, abridged:
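Differentiated HepaRG cells in serum-free induction medium exposed 48 h to eight half-log concentrations up to 100 uM, 0.5% DMSO, in duplicate. ABCC2 mRNA measured by qRT-PCR (TaqMan, Fluidigm), normalized to ACTB, GAPDH and POLR2A. Fitted in both directions against DMSO.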

Read-out in test [14]: Broad substrate specificity ATP-binding cassette transporter ABCG2 (Homo sapiens) (UniProt Q9UNQ0)
Put plainly: LTEA_HepaRG_ABCG2: Life Technologies and Expression Analysis (LTEA) Assay for ABC Transporter (ABCG2) using HepaRG (AID 2283465). The procedure, abridged: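 Differentiated HepaRG cells in serum-free induction medium were exposed for 48 h, in duplicate, to eight half-log concentrations up to 100 uM in 0.5% DMSO. ABCG2 mRNA was measured by TaqMan qRT-PCR, normalized to ACTB, GAPDH and POLR2A, and fitted bidirectionally versus DMSO.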

Read-out in test [15]: ATP-citrate lyase (ACLY), ACLY (gene 47)
Put plainly: LTEA_HepaRG_ACLY: Life Technologies and Expression Analysis (LTEA) Assay for ATP-citrate lyase (ACLY) using HepaRG (AID 2283466). The procedure, abridged:
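Differentiated human HepaRG cells in serum-free induction medium exposed 48 h, in duplicate, to eight half-log concentrations from 100 uM top in 0.5% DMSO; ACLY mRNA measured by qRT-PCR, normalized to ACTB, GAPDH, POLR2A, fitted bidirectionally versus DMSO.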

Read-out in test [16]: Alkaline Phosphatase, Placental (ALPP) gene, ALPP (gene 250)
Put plainly: LTEA_HepaRG_ALPP: Life Technologies and Expression Analysis (LTEA) Assay for Alkaline Phosphatase, Placental (ALPP) gene using HepaRG (AID 2283468). The procedure, abridged:
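HepaRG cells plated 48 h, then exposed in duplicate for 48 h in serum-free induction medium to 8-point half-log series from 100 uM in 0.5% DMSO. ALPP mRNA by TaqMan qRT-PCR, normalized to ACTB/GAPDH/POLR2A; bidirectional fit versus DMSO.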

Read-out in test [17]: Cyclin Dependent Kinase Inhibitor 1A (CDKN1A), CDKN1A (gene 1026)
Kind of test: LTEA_HepaRG_CDKN1A: Life Technologies and Expression Analysis (LTEA) Assay for Cyclin Dependent Kinase Inhibitor 1A (CDKN1A) using HepaRG (AID 2283450). The procedure, abridged:
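Differentiated HepaRG cells in serum-free induction medium, exposed 48 h in duplicate to eight half-log concentrations up to 100 uM in 0.5% DMSO. mRNA measured by TaqMan qRT-PCR, normalized to ACTB, GAPDH, POLR2A; bidirectional fit versus DMSO.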

Read-out in test [18]: Bcl-2 (BAD) gene, BAD (gene 572)
Kind of test: LTEA_HepaRG_BAD: Life Technologies and Expression Analysis (LTEA) Assay for Bcl-2 (BAD) gene using HepaRG (AID 2283469). In a few lines:
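Differentiated human HepaRG cells in serum-free induction medium were exposed in duplicate for 48 h to eight concentrations (top 100 uM, half-log steps, 0.5% DMSO). BAD mRNA was quantified by qRT-PCR normalised to ACTB, GAPDH and POLR2A, with bidirectional fitting versus DMSO.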

As usually defined, the AC50 is the midpoint of the concentration-response curve, whichever way the signal moves.

Structures are written as SMILES. The source made the active and inactive calls. Rule for the calls: active = hit-call score of the fitted dose curve at least 0.9, where 1 is the maximum; inactive = score below 0.9.

Chain of Broad substrate specificity ATP-binding cassette transporter ABCG2 (Homo sapiens) (Q9UNQ0 whole entry, looked up): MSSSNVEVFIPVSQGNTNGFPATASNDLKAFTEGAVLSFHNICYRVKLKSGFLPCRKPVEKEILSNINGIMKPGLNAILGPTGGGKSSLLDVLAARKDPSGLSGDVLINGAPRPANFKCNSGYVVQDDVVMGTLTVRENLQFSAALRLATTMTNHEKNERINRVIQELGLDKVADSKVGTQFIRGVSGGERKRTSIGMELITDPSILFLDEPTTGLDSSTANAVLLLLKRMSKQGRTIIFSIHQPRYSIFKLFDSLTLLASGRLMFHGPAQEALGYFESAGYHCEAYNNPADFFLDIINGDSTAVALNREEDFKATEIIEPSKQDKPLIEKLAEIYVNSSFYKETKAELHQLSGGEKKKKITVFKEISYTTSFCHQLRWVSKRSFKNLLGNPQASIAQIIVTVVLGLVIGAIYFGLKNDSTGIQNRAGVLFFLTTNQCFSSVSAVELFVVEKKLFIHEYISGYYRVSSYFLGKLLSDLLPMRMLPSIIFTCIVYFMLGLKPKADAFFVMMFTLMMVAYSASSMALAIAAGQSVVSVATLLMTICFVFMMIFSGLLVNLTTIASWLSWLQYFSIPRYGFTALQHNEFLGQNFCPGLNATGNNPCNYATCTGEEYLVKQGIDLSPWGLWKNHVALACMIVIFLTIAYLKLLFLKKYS

Take `CCc1cc(C2=C(C(=O)O)N(c3ccccc3C(F)(F)F)S(=O)(=O)c3ccccc32)cc2c1OCO2`: the outcome in test [1], in test [5], in [6], in [7], in test [8] and in test [10] was inactive. For the same compound, the result in test [11] was inactive. Moreover, the AC50 in test [2] was 50 µM (active); in [3], 78.8 µM (active); in test [4] it was 50 µM (active); in test [9], 3.3 µM (active); in test [12], 32.1 µM (active); in [13], 1.64 µM (active). For the same compound, the figures for the AC50 in [14], in test [15] and in test [16] were 23.7 µM (active), 65.2 µM (active) and 30.9 µM (active), respectively.
Take `Nc1nc(Cl)nc2c1ncn2[C@H]1C[C@H](O)[C@@H](CO)O1`: the concentration at half-maximal activity (AC50) was 168 nM (active) in test [17]; 3.49 µM (active) in [1]; 2.05 µM (active) in test [3]; 0.749 µM (active) in [4]; 1.65 µM (active) in [6]; 263 nM (active) in [7]. Also, the AC50 in test [8] is 2.18 µM (active); in [9], 1.39 µM (active); in test [11], 987 nM (active); in test [12] it was 0.593 µM (active); in test [13], 1.12 µM (active). For the same compound, the compound was classed as inactive in test [5], in test [14], in [15], in [16] and in test [18].

Source of the values: PubChem BioAssay (EPA / NIEHS).
